Results taken from PubChem BioAssay (NCATS).
Results filed as inconclusive are left out. Active and inactive are the calls of the source. Calls follow the shape of the dose curve; as a rule, active = well fitted curve in the direction sought with a large enough effect; inconclusive = small, poorly fitted or top-dose-only effect, or another doubt; inactive = no such curve, though single readings can be large; an effect the other way counts as inactive or inconclusive. Numbered stars: 1 amine (or outer) side, 2 acyl side, 3 side chain; on linkers, the order of the positions; unused ones are H or OH. Bridge positions count the residues as written; N and C are the ends. Square brackets hold non-standard residues; d marks the D form. Peptide text beside a SMILES is read from it. I, II: the chains in the order shown. Actinocin(9to1) = Cc1c2oc3c(C)ccc(C(=O)[*:1])c3nc-2c(C(=O)[*:2])c(N)c1=O; NMeV = CN[C@H](C(=O)O)C(C)C; Sar = CNCC(=O)O

Legend:
MCC-13 = assay: qHTS assay to identify novel small-molecules to repurpose for Merkel cell carcinoma treatment (AID 1296009); details: MCC and control cell lines, CellTiter-Glo viability, 72 h; series mostly up to 46 µM; also: nearly all actives have a fitted effect of over 60% in size
Method in brief: (§1)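 Cell viability measured by CellTiter-Glo following 72 hr compound treatment at 37 degree celsius, with NPC and MIPE libraries tested in 8- and 11-point concentration series.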

MKL-1 = assay: as above; details: MCC and control cell lines, CellTiter-Glo viability, 72 h; series mostly up to 46 µM
Method in brief: as §1

MKL-2 = assay: as above; details: MCC and control cell lines, CellTiter-Glo viability, 72 h; series mostly up to 46 µM
Method in brief: as §1

NIH3T3 = assay: as above; details: MCC and control cell lines, CellTiter-Glo viability, 72 h; at 44.8 µM (top of the series) unless noted
Method in brief: as §1

UISO = assay: as above; details: MCC and control cell lines, CellTiter-Glo viability, 72 h; series mostly up to 46 µM
Method in brief: as §1

WaGa = assay: as above; details: MCC and control cell lines, CellTiter-Glo viability, 72 h; series mostly up to 46 µM
Method in brief: as §1

C33A = assay: Primary qHTS to identify gynecologic anti-cancer compounds using libraries of approved drugs and bioactive compounds (AID 1345084); details: Gynecologic cancer cell panel viability, ATPlite luminescence, 48 h; series mostly up to 57.5 µM; also: nearly all actives have a fitted effect of over 55% in size
Method in brief: (§2)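 Cytotoxicity screen measuring ATP content by luciferase luminescence. Each compound is applied at five concentrations for 48 h at 37 C with 5% CO2.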

CAOV3 = assay: as above; details: Gynecologic cancer cell panel viability, ATPlite luminescence, 48 h; series mostly up to 57.5 µM
Method in brief: as §2

CASKI = assay: as above; details: Gynecologic cancer cell panel viability, ATPlite luminescence, 48 h; series mostly up to 57.5 µM
Method in brief: as §2

Es-2 = assay: as above; details: Gynecologic cancer cell panel viability, ATPlite luminescence, 48 h; series mostly up to 57.5 µM
Method in brief: as §2

HeLa = assay: as above; details: Gynecologic cancer cell panel viability, ATPlite luminescence, 48 h; series mostly up to 57.5 µM
Method in brief: as §2

Hek293T = assay: as above; details: Gynecologic cancer cell panel viability, ATPlite luminescence, 48 h, control line for the selectivity index; series mostly up to 57.5 µM
Method in brief: as §2

JEG-3 = assay: as above; details: Gynecologic cancer cell panel viability, ATPlite luminescence, 48 h; series mostly up to 57.5 µM
Method in brief: as §2

OV90 = assay: as above; details: Gynecologic cancer cell panel viability, ATPlite luminescence, 48 h; series mostly up to 57.5 µM
Method in brief: as §2

PA-1 = assay: as above; details: Gynecologic cancer cell panel viability, ATPlite luminescence, 48 h; series mostly up to 57.5 µM
Method in brief: as §2

SKOV3 = assay: as above; details: Gynecologic cancer cell panel viability, ATPlite luminescence, 48 h; series mostly up to 57.5 µM
Method in brief: as §2

Tov-21-G = assay: as above; details: Gynecologic cancer cell panel viability, ATPlite luminescence, 48 h; series mostly up to 57.5 µM
Method in brief: as §2

Tov112D = assay: as above; details: Gynecologic cancer cell panel viability, ATPlite luminescence, 48 h; series mostly up to 57.5 µM
Method in brief: as §2

[1] = Drug repurposing screens with cells derived from glioblastoma tumor samples (AID 1345199); details: GBM patient neurospheres viability, ATP luminescence, 48 h; also: nearly all actives have a fitted effect of over 40% in size
Method in brief: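 Primary testing used CD133+ neurospheres from four GBM patients, seven concentrations, 48 h exposure and ATP-based viability; confirmation added three slower-growing patient lines.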

MCC-26 = assay: qHTS assay to identify novel small-molecules to repurpose for Merkel cell carcinoma treatment (AID 1296009); details: MCC and control cell lines, CellTiter-Glo viability, 72 h; series mostly up to 46 µM; also: nearly all actives have a fitted effect of over 60% in size
Method in brief: as §1

[2] = at 20 µM (top of the series), tumour line C
[3] = at 21.2 µM (top of the series), tumour line B
[4] = at 21.2 µM (top of the series), tumour line D
[5] = at 45.9 µM (top of the series), tumour line B
[6] = at 45.9 µM (top of the series), tumour line D
[7] = at 46.1 µM (top of the series), tumour line C
% is scaled to controls: 0 for no effect and ±100 for the full control effect; potency is read from the fitted curve at half-maximal effect.

CN1CCN(C(c2ccccc2)c2ccccc2)CC1
inactive: Potency (MCC-13) | Potency (MKL-1) | Potency (MKL-2) | outcome (NIH3T3) | Potency (UISO) | Potency (WaGa) | Potency (C33A) | Potency (CAOV3) | Potency (CASKI) | Potency (Es-2) | Potency (HeLa) | Potency (Hek293T) | Potency (JEG-3) | Potency (OV90) | Potency (PA-1) | Potency (SKOV3) | Potency (Tov-21-G) | Potency (Tov112D) | activity, negative = cell killing [1, 2] -1.97% | activity, negative = cell killing [1, 3] -1.95% | activity, negative = cell killing [1, 4] -26.8%

CN1CCN(CCCN2c3ccccc3Sc3ccc(S(=O)(=O)N(C)C)cc32)CC1
active: Potency ([1]; tumour line A) 7.94 µM
inactive: Potency (MCC-13) | Potency (MCC-26) | Potency (UISO) | Potency (C33A) | Potency (CAOV3) | Potency (CASKI) | Potency (Es-2) | Potency (HeLa) | Potency (Hek293T) | Potency (JEG-3) | Potency (SKOV3) | Potency (Tov-21-G) | Potency (Tov112D) | activity, negative = cell killing [1, 2] 3.3% | activity, negative = cell killing [1, 3] -12.4%

Cc1c2oc3c(C)ccc(C(=O)N[C@@H]4C(=O)N[C@H](C(C)C)C(=O)N5CCC[C@H]5C(=O)N(C)CC(=O)N(C)[C@@H](C(C)C)C(=O)O[C@@H]4C)c3nc-2c(C(=O)N[C@@H]2C(=O)N[C@H](C(C)C)C(=O)N3CCC[C@H]3C(=O)N(C)CC(=O)N(C)[C@@H](C(C)C)C(=O)O[C@@H]2C)c(N)c1=O (I: T[dV]P[Sar][NMeV] / II: T[dV]P[Sar][NMeV]; ester I:1-I:C, II:1-II:C; linker I:N-II:N via Actinocin(9to1))
active: Potency (MCC-13) 0.0335 µM | Potency (MCC-26) 0.0211 µM | Potency (MKL-2) 0.0038 µM | Potency (UISO) 0.0033 µM

O=C(OCC(O)CO)c1ccccc1Nc1ccnc2cc(Cl)ccc12 (configuration not stated)
inactive: Potency (MCC-13) | Potency (MCC-26) | Potency (MKL-1) | Potency (C33A) | Potency (CAOV3) | Potency (CASKI) | Potency (Es-2) | Potency (HeLa) | Potency (Hek293T) | Potency (JEG-3) | Potency (OV90) | Potency (PA-1) | Potency (SKOV3) | Potency (Tov-21-G) | Potency (Tov112D) | activity, negative = cell killing [1, 2] 1.49% | activity, negative = cell killing [1, 3] -17%

CCCCCCCCCCCCCCCCOP(=O)([O-])OCC[N+](C)(C)C
inactive: Potency (MCC-13) | Potency (MCC-26) | Potency (C33A) | Potency (CASKI) | Potency (Es-2) | Potency (Hek293T) | Potency (JEG-3) | Potency (PA-1) | Potency (SKOV3) | Potency (Tov112D) | activity, negative = cell killing [1, 5] -7.15% | activity, negative = cell killing [1, 6] -0.719% | activity, negative = cell killing [1, 7] -5.47%
active: Potency (OV90) 25.1 µM | Potency (Tov-21-G) 25.1 µM

Cc1cc(N)c2cc(NC(=O)Nc3ccc4nc(C)cc(N)c4c3)ccc2n1
inactive: Potency (MCC-13) | Potency (MCC-26) | Potency (MKL-2) | Potency (UISO) | Potency (C33A) | Potency (CASKI) | Potency (Es-2) | Potency (HeLa) | Potency (Hek293T) | Potency (JEG-3) | Potency (PA-1) | Potency (SKOV3) | Potency (Tov112D)

C#C[C@]1(O)CC[C@H]2[C@@H]3CCc4cc(OC5CCCC5)ccc4[C@H]3CC[C@@]21C
inactive: Potency (MCC-13) | Potency (MCC-26) | Potency (C33A) | Potency (CAOV3) | Potency (CASKI) | Potency (Es-2) | Potency (HeLa) | Potency (Hek293T) | Potency (JEG-3) | Potency (Tov-21-G) | Potency (Tov112D) | activity, negative = cell killing [1, 7] -25.1%
active: Potency (OV90) 20 µM | Potency ([1]; tumour line A) 4.47 µM | Potency ([1]; tumour line B) 10 µM

CCCCOc1cc(C(=O)NCCN(CC)CC)c2ccccc2n1
active: Potency ([1]; tumour line A) 3.98 µM
inactive: Potency (MCC-13) | Potency (MCC-26) | Potency (MKL-1) | Potency (C33A) | Potency (CASKI) | Potency (Hek293T) | Potency (JEG-3) | Potency (Tov112D) | activity, negative = cell killing [1, 2] 9.91% | activity, negative = cell killing [1, 3] -15.3%

CC(C)N=C(N)/N=C(\N)Nc1ccc(Cl)cc1
active: Potency (SKOV3) 28.2 µM
inactive: Potency (MCC-13) | Potency (MCC-26) | Potency (MKL-1) | Potency (HeLa) | Potency (Hek293T) | Potency (JEG-3) | Potency (OV90) | Potency (PA-1) | Potency (Tov-21-G) | Potency (Tov112D) | activity, negative = cell killing [1, 2] -3.45% | activity, negative = cell killing [1, 3] -11.2% | activity, negative = cell killing [1, 4] -20.6%

CC(=O)[C@H]1CC[C@H]2[C@@H]3C[C@H](C)C4=CC(=O)CC[C@]4(C)[C@H]3[C@@H](O)C[C@]12C
active: Potency (HeLa) 15.8 µM
inactive: Potency (MCC-13) | Potency (MKL-1) | Potency (MKL-2) | outcome (NIH3T3) | Potency (UISO) | Potency (WaGa) | Potency (C33A) | Potency (CAOV3) | Potency (CASKI) | Potency (Es-2) | Potency (Hek293T) | Potency (JEG-3) | Potency (OV90) | Potency (SKOV3) | Potency (Tov-21-G) | Potency (Tov112D) | activity, negative = cell killing [1, 2] 12.3% | activity, negative = cell killing [1, 3] -24.6%

O=C1OCCN1/N=C/c1ccc([N+](=O)[O-])o1
inactive: Potency (MCC-13) | Potency (MCC-26) | outcome (NIH3T3) | Potency (C33A) | Potency (CAOV3) | Potency (CASKI) | Potency (Es-2) | Potency (HeLa) | Potency (Hek293T) | Potency (JEG-3) | Potency (OV90) | Potency (SKOV3) | Potency (Tov-21-G) | Potency (Tov112D) | activity, negative = cell killing [1, 5] 4.9% | activity, negative = cell killing [1, 6] -7.13% | activity, negative = cell killing ([1]; at 46 µM (top of the series), tumour line A) -29.3% | activity, negative = cell killing [1, 7] 4.37%

CCOC(=O)/C=C(C)/C=C/C=C(C)/C=C/c1c(C)cc(OC)c(C)c1C
inactive: Potency (MCC-13) | Potency (MCC-26) | Potency (C33A) | Potency (CAOV3) | Potency (CASKI) | Potency (Es-2) | Potency (HeLa) | Potency (Hek293T) | Potency (JEG-3) | Potency (OV90) | Potency (PA-1) | Potency (SKOV3) | Potency (Tov-21-G) | Potency (Tov112D)

CCCOC(C(=O)OC1CCN(C)CC1)(c1ccccc1)c1ccccc1
inactive: Potency (MCC-13) | Potency (MCC-26) | Potency (MKL-1) | Potency (UISO) | Potency (C33A) | Potency (CAOV3) | Potency (CASKI) | Potency (Es-2) | Potency (HeLa) | Potency (Hek293T) | Potency (JEG-3) | Potency (PA-1) | Potency (SKOV3) | Potency (Tov-21-G) | Potency (Tov112D)

COc1cccc(CCc2ccccc2OCC(CN(C)C)OC(=O)CCC(=O)O)c1 (configuration not stated)
inactive: Potency (MCC-13) | Potency (MCC-26) | Potency (MKL-1) | Potency (UISO) | Potency (C33A) | Potency (CAOV3) | Potency (CASKI) | Potency (Es-2) | Potency (HeLa) | Potency (Hek293T) | Potency (JEG-3) | Potency (PA-1) | Potency (SKOV3) | Potency (Tov-21-G) | Potency (Tov112D)
